# Measured values: the supplement of paper PMC10338343
# ± gives the standard deviation. Whole data set: some 8,200 sequences, median “pre-steady-state target cleavage rate” near 0.024, cut for the highest 2% near 1.3. This is one part of a sample in which the highest values are shown more often than they occur.
# System: MIWI (PIWIL1) piRISC loaded with L1MC piRNA (30 nt)
# Experiment: pre-steady-state target cleavage rate (min^-1); MIWI and MILI are mouse PIWI proteins and EfPiwi is from a freshwater sponge; tags in brackets are library labels; higher = faster piRNA-guided slicing of the target
# Conditions: guide: L1MC piRNA 5'p-UAACUAAAUACUAUGCAAGCUGUAGGUCCU
# Summary of the method: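 At 33 °C in HEPES–potassium acetate buffer, a transcribed, DNA-blocked target RNA library […] was exposed for 0–8 or 0–960 min to 1 nM active affinity-purified piRISC carrying a single synthetic guide, with or without 500 nM GTSF1 partner protein. Uncleaved targets were sequenced and normalised to depth and to weakly complementary targets. With three trials pooled and k3 capped at 0.0001 min^-1, a burst-and-steady-state fit produced the pre-steady-state cleavage rate.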
# [1] = auxiliary factor: 500 nM mouse GTSF1
# [2] = auxiliary factor: none (no GTSF1)
# 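Note: 1 nM active piRISC with 0.1 nM target library at 33 °C single turnover.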
Sequence,pre-steady-state target cleavage rate [1],pre-steady-state target cleavage rate [2]
UCCACCUACAGCUUGCAUAGUAUUUAGUA,0.445 ± 0.043,0.00981 ± 0.0037
AGGAGGUACAGCUUGCAUAGUAUUUAGAAA,0.324 ± 0.044,0.0123 ± 0.0037
UGGACCUACAGCUUGCUAUAGUAUUUAGUUA,0.0205 ± 0.0066,–
UGGACCUACAGCUAGCAUAGUAUUUAGUUA,1.41 ± 0.074,0.0334 ± 0.0077
UCCUGCAACAGCUUGCAUAGUAUUUAGAAA,0.429 ± 0.059,0.00469 ± 0.0034
UCCACCUACAGCUUGCAUAGUAUUUAGGUUA,0.409 ± 0.062,0.0153 ± 0.0045
UCCACCUACACCAUGCAUAGUAUUUAGUUA,0.719 ± 0.036,0.0161 ± 0.003
AGGACCUACAGCUUGCAUUCUAUUUAGUAA,0.262 ± 0.057,0.00441 ± 0.0024
UGGAGCUACAGCUUGGAUAGUAUUUAGUUA,1.11 ± 0.083,0.0533 ± 0.0083
UCGUGCUACAGCUUGCAUAGUAUUUAGUUA,1.38 ± 0.059,0.0704 ± 0.012
UCGACCUACAGUUUGCAUAGUAUUUAGUUA,1.37 ± 0.054,0.0619 ± 0.0092
UCCACCUACAGCUUGCAUAGUUUUUAGAUA,0.16 ± 0.029,0.0077 ± 0.0023
UGGACCUACAGCUCGCAUAGUAUUUAGUUA,1.54 ± 0.096,0.0604 ± 0.0083
AGGAGCUACAGCUUGGAUAGUAUUUAGUUA,1.17 ± 0.081,0.0558 ± 0.0094
UCGACCAACAGCUUGCAUAGUAUUUAGUAA,1.2 ± 0.065,0.0413 ± 0.0084
UCCUCCUACACGUUGCAUAGUAUUUAGUAA,0.507 ± 0.035,0.00568 ± 0.0015
UCCUGCUACAGCUUGCAAAGUAUUUAGAAA,0.319 ± 0.043,0.00338 ± 0.0032
UCGACCGUACAGCUUGCAUAGUAUUUAGUUA,1.26 ± 0.046,0.0719 ± 0.013
AGGACCUACAACUUGCAUAGUAUUUAGUUA,1.08 ± 0.031,0.0712 ± 0.011
UCCACCUACAGCUUGCUUAGUAUAUAGUUA,0.357 ± 0.027,0.0111 ± 0.0025

Sequence,pre-steady-state target cleavage rate [1],pre-steady-state target cleavage rate [2]
UGGAGCUUCAGCUUGCAUAGUAUUUAGUUA,1.34 ± 0.048,0.0706 ± 0.01
AGGACCUUACAGCUUGCAUAGUAUUUAGUUA,1.33 ± 0.06,0.0925 ± 0.016
UCGACCUACUCGUUGCAUAGUAUUUACAAA,0.165 ± 0.025,–
UCCUGCCACAGCUUGCAUAGUAUUUAGUUA,1.2 ± 0.051,0.0769 ± 0.013
UCCUCGUACAGCUUGCAAAGUAUUUAGUUA,1.32 ± 0.048,0.0595 ± 0.012
ACGACCUACAGCAUGCAUAGUAUUUAGUUA,1.43 ± 0.053,0.082 ± 0.021
AGGACCUACAGCUAGCAUAGUAUUUAGUAA,0.836 ± 0.073,0.0193 ± 0.0066
UCCACGUACAGCUUGCUUAGUAUUUAGUUA,1.31 ± 0.058,0.0408 ± 0.0091
UGGACCUACAGCUUGCAUAGUAUUAAGAUA,0.174 ± 0.028,0.00558 ± 0.0024
UCCUGGAUGAGCUUGGAUAGUAUUUACUUA,–,0.00357 ± 0.0031
UCCUCCUACAGCUUGCAUUGUAUUAAGUUA,0.309 ± 0.026,0.00813 ± 0.0024
UCCUGGAUGUCCUUACAUAGUAUUUAGUUA,0.0237 ± 0.0056,0.0041 ± 0.0017
AGGACCUACAGCUUCAUAGUAUUUAGUUA,1.11 ± 0.053,0.0309 ± 0.0073
UCCUGGUACAGCUUGCAUAGUAUUUAGUCUA,0.0829 ± 0.026,0.00718 ± 0.0028
UGGACCUACAGCUUAGCAUAGUAUUUAGUUA,1.45 ± 0.08,0.0281 ± 0.0051
AGGACCUGACAGCUUGCAUAGUAUUUAGUUA,1.17 ± 0.07,0.067 ± 0.011
AGGACCUACAGCAUGCUUAGUAUUUAGUUA,0.977 ± 0.058,0.0155 ± 0.0029
AGGACCUACGCUUGCAUAGUAUUUAGUUA,1.27 ± 0.066,0.0719 ± 0.013
UCCUGGUAAAGCUUGCAUAGUAUUUAGUUA,0.551 ± 0.037,0.0419 ± 0.0086
AGGAUCCUACAGCUUGCAUAGUAUUUAGUUA,1.4 ± 0.068,0.118 ± 0.023

Sequence,pre-steady-state target cleavage rate [1],pre-steady-state target cleavage rate [2]
ACGACGUACAGCUUGCAUAGUAUUUAGUUA,1.55 ± 0.071,0.077 ± 0.013
UCGACCUACAGCUUGCAUAGUAUUUAGAUA,0.564 ± 0.043,0.0299 ± 0.0074
UCCUGGUACAGCUUGCAUUGUAUUUAGAAA,0.0478 ± 0.013,–
UCCUCCCACAGCUUGCAUAGUAUUUAGUUA,1.15 ± 0.04,0.0641 ± 0.012
UCCACCUACAGCUUGCUUAGAAUUUAGUUA,0.2 ± 0.025,0.00583 ± 0.0018
UCCUGCUACAGCUUGCAUUGUAUUAAGUUA,0.502 ± 0.038,0.00942 ± 0.0021
UCCUGGAUCAGCUAGCAUAGUAUUUUCAAA,0.0506 ± 0.015,–
AGGACCUACAGCUUGCAUUGUAUAUAGUUA,0.395 ± 0.031,0.0219 ± 0.0046
UCGACGAUCAGCUUGCAUAGUAUUUAGAAA,0.494 ± 0.05,0.0104 ± 0.0033
UCGACCUACAGCUUGCUUAGUAUUUAGUAA,1.02 ± 0.068,0.0176 ± 0.005
UCCUGCUUCAGCUUGGAUAGUAUUUAGUUA,1.18 ± 0.078,0.049 ± 0.0081
UCCUCCUACAGCUCUGCAUAGUAUUUAGUUA,1.03 ± 0.044,0.0182 ± 0.0041
UCCUGCUACAGCUAGGAUAGUAUUUAGUUA,1.15 ± 0.12,0.006 ± 0.0018
AGGACCAACAGCAUGCAUAGUAUUUAGUUA,1.39 ± 0.048,0.0703 ± 0.016
UCCACCUUGUGCUUGCAUAGUAUUUACAAA,0.0809 ± 0.013,–
UCCUGGAUGUGCUUGCAUUGUAUUUAGUAA,0.0234 ± 0.0059,0.00578 ± 0.0023
UGGGCCUACAGCUUGCAUAGUAUUUAGUUA,1.39 ± 0.08,0.0716 ± 0.013
AGGACCUACAGCUUGUAUAGUAUUUAGUUA,1.6 ± 0.061,0.0803 ± 0.015
UCCUGGUAGACCUUGCAUAGUAUUUAGUUA,0.46 ± 0.042,0.00968 ± 0.0029
UGGACCUACAGCUAUGCAUAGUAUUUAGUUA,1.24 ± 0.11,0.0371 ± 0.0083
